# Test results as given in PubChem BioAssay (NCI).
# The panel holds about 79,000 compounds, 15% with a hit somewhere; the sample as a whole holds those more often. Values without a mark were called inactive. Activity calls are given as the source filed them. Rule as the data show it: active = growth inhibition above about 70%; inactive = the rest.
# Tests used:
# [1] = NCI Yeast Anticancer Drug Screen. Data for the rad50 strain (AID 155);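 also: 0% = growth of vehicle-only cultures of the same strain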; details: S. cerevisiae rad50 strain growth inhibition, stronger effect = higher value
# In short: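 Genetically altered yeast (DNA repair pathway); compound treatment; growth inhibition vs vehicle ctrl.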
# [2] = NCI Yeast Anticancer Drug Screen. Data for the mec2-1 strain (AID 157); details: S. cerevisiae mec2-1 strain, stronger effect = higher value
# In short: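 Each compound was tested on mec2-1 yeast, a strain altered in DNA damage repair or cell cycle control. Growth inhibition is reported relative to vehicle.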
# [3] = NCI Yeast Anticancer Drug Screen. Data for the sgs1 mgt1 strain (AID 161);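 also: 0% = growth of cultures given vehicle only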; details: S. cerevisiae sgs1 mgt1 strain, stronger effect = higher value
# In short: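 Read-out: growth inhibition vs vehicle controls. Cells: mutant yeast strain deficient in DNA damage repair.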
# [4] = NCI Yeast Anticancer Drug Screen. Data for the cln2 rad14 strain (AID 165);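 also: 0% = growth equal to vehicle treated cultures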; details: S. cerevisiae cln2 rad14 strain, stronger effect = higher value
# In short: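 Test compounds were added to cln2 rad14 yeast cultures; inhibition of growth was then determined by comparison with vehicle treatment.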
# [5] = NCI Yeast Anticancer Drug Screen. Data for the bub3 strain (AID 167); details: S. cerevisiae bub3 mutant strain, stronger effect = higher value
# In short: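 Yeast carrying a defined mutation is treated with each compound, and growth is compared with that of vehicle-exposed cells to give inhibition.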
# [6] = NCI Yeast Anticancer Drug Screen. Data for the mlh1 rad18 strain (AID 175); details: S. cerevisiae mlh1 rad18 strain growth inhibition, stronger effect = higher value
# In short: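 Inhibition values reflect reduced growth of mutant yeast versus vehicle-treated controls following compound exposure; the mutations affect DNA damage repair.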
# [7] = at 5.0 µM (retest, dose inferred, filed as 0.5)
# [8] = at 50.0 µM (retest, dose inferred, filed as 5.0)
SMILES,"growth inhibition [1, 7]","growth inhibition [1, 8]",growth inhibition ([1]; at 50.0 µM),"growth inhibition [2, 7]","growth inhibition [2, 8]",growth inhibition ([2]; at 50.0 µM),"growth inhibition [3, 7]","growth inhibition [3, 8]",growth inhibition ([3]; at 50.0 µM),"growth inhibition [4, 7]","growth inhibition [4, 8]",growth inhibition ([4]; at 50.0 µM),"growth inhibition [5, 7]","growth inhibition [5, 8]",growth inhibition ([5]; at 50.0 µM),"growth inhibition [6, 7]","growth inhibition [6, 8]",growth inhibition ([6]; at 50.0 µM)
Cc1c2c(c(C)c3c1OC(C)(C)CC3)OC(C)(C)CC2,-10%,-4%,34.6%,-13%,-7%,77.2% (active),-14%,8%,62.2%,-6%,0%,46.5%,-5%,-5%,11.2%,-13%,-7%,98.2% (active)
CC(C)(C)NCc1cc(Nc2ccnc3cc(Cl)ccc23)cc(-c2ccc(Cl)cc2)c1O,-6%,19%,14.7%,-4%,17%,-16.1%,-5%,-15%,-9.6%,-2%,18%,68.5%,7%,-8%,2.1%,-1%,22%,20.5%
CC(C)(C)C(=O)OCC(=O)c1ccc(-c2ccccc2)cc1,-2%,-6%,11%,-6%,-6%,-0.25%,-2%,-4%,13.7%,-9%,-13%,-4.6%,73% (active),86% (active),65%,-4%,-8%,3.75%
O=[N+]([O-])c1c(Cl)c(Cl)c(O)c(Cl)c1Cl,55%,80% (active),76.5% (active),44%,83% (active),78.7% (active),75% (active),87% (active),90% (active),31%,64%,30.9%,55%,75% (active),78.2% (active),32%,89% (active),70.8% (active)
COc1ccc(/C=C(/NC(=O)c2ccccc2)C(=O)Nc2ccccc2)cc1OC,-13%,-6%,3.3%,-7%,-12%,16.1%,-6%,-5%,-18.4%,-23%,-24%,50.5%,-6%,9%,-8.25%,-4%,-11%,29.3%
CCN(CC)CCOc1ccc(/C(C#N)=C/c2ccc3ccccc3c2)cc1,38%,99% (active),99.5% (active),30%,99% (active),99.5% (active),73% (active),100% (active),99.2% (active),28%,99% (active),99.5% (active),53%,99% (active),99.4% (active),35%,99% (active),99.2% (active)
CCC(C)(O)Cc1cnccn1 (configuration not stated),3%,1%,1.75%,0%,1%,-2.7%,2%,-3%,7.25%,-1%,-2%,14.8%,0%,1%,12.1%,-10%,2%,9.25%
O=CC(=C\c1ccco1)/C(C=O)=C\c1ccco1,11%,25%,18.1%,7%,44%,5.45%,11%,63%,13%,2%,15%,33.9%,-6%,33%,-23.6%,21%,86% (active),71.9% (active)
CCC(c1ccc(O)cc1)C(CC)c1ccc(O)c(CN(C)C)c1 (configuration not stated),1%,76% (active),66.8%,0%,74% (active),45.5%,-6%,98% (active),74.2% (active),-3%,83% (active),42.6%,-1%,83% (active),36.5%,2%,96% (active),65.3%
